From PubChem
This is a sample that favours compounds with a hit; in the whole collection about 3.5% have one here.
LmPK inhibitor: inhibitors of Leishmania mexicana pyruvate kinase | Q27686 | purified LmPK, Kinase-Glo ATP luminescence, 1 h | Potency, µM (series often up to 57.5 µM), without a hit: at the top dose activity change, negative = inhibition, hits mostly inhibitors | 290,000 compounds, 0.37% hits | AID 1721; note: % is set by controls: 0 for no effect and ±100 for the full control effect
Target sequence (Q27686 whole entry, looked up): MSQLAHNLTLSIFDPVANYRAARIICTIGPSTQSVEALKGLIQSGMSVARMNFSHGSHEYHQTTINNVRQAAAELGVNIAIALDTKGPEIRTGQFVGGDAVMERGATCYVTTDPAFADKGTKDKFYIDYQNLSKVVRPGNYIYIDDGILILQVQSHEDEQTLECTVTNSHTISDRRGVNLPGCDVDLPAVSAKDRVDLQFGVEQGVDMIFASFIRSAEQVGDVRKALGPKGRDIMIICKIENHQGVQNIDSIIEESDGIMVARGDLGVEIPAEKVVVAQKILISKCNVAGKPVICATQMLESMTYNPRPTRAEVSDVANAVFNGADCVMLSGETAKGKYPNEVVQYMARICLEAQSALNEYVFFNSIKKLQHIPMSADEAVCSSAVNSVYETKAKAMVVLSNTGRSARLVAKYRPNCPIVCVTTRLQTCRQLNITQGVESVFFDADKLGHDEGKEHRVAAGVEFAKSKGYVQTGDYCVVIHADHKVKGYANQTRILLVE
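Screened at intermediate enzyme activity to detect both inhibitors and activators: LmPK at 0.1 nM, with a 0.5 nM enzyme column as activation reference. PEP 0.5 mM, ADP 0.1 mM; ATP detected by luminescence after 1 h.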
TbPYK inhibitor: blocks Trypanosoma brucei pyruvate kinase; Potency, µM (series often up to 76.8 µM), without a hit: top-dose activity, negative = inhibition, most hits filed as inhibitors; AID 624173; TbPYK enzyme, Kinase-Glo Plus ATP luminescence, 45 min; 410,000 compounds, 0.12% hits; Q57TT1; note: % is set by controls: 0 for no effect and ±100 for the full control effect; nearly all actives have a fitted effect of over 50% in size
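ADP (130 uM final) triggers the TbPYK reaction after compound addition; incubation is 45 min at room temperature. Kinase-Glo Plus is then added and luminescence imaged. Normalized data are fitted to concentration-effect curves.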
Giardia FBPA inh: blocks Giardia fructose-bisphosphate aldolase activity | 290,000 compounds, 0.71% hits | Potency, µM (titrated, usually from 59.6 µM), inactives show at the top dose activity, negative = inhibition, actives largely listed as inhibitors | purified Giardia FBPA; note: % is set by controls: 0 for no effect and ±100 for the full control effect; nearly all actives have a fitted effect of over 55% in size
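Giardia FBPA (40 nM reagent) was preincubated 10 min at RT with compound (up to 57.5 uM final), then substrate plus GAPDH/TPI/NAD/arsenate coupling system with diaphorase/resazurin was added; resorufin fluorescence (525/598 nm) was read after 20 min.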
NS1 function inh: inhibitors of influenza NS1 protein function. Potency, µM (highest dose often 46.1 µM), without a hit: top-dose activity, positive = more growth. 270,000 compounds, 0.4% hits; calls by dose curve; note: actives are rising curves; nearly all actives have a fitted effect of over 50% in size
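OD600 was taken as the measure of yeast growth restored by compound in an NS1-expressing S. cerevisiae strain. Cells had been washed out of glucose medium and diluted 1:100 into galactose -URA medium, pH 6.0.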
Sm TGR inh: S. mansoni TGR enzyme inhibition. Q962Y6. purified TGR, DTNB reduction, TNB absorbance 405 nm. Potency, µM (series often up to 114 µM), for inactives: top-dose activity change, negative = inhibition, usual class: inhibitors. 360,000 compounds, 3% hits. AID 485364; note: % is set by controls: 0 for no effect and ±100 for the full control effect; nearly all actives have a fitted effect of over 60% in size
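First, TGR (20 nM dispensed) and NADPH were mixed with compound. Second, a 15 min room-temperature incubation followed. Third, further NADPH and then DTNB were added to start the reaction. Finally, TNB absorbance was monitored kinetically.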
RE007 growth inh: less growth of the S. pombe RE007 Vpr strain; S. pombe RE007 Vpr strain, BacTiter-Glo ATP luminescence, 24 h; Potency, µM (highest dose often 92.2 µM), for the others: at the highest dose activity change, negative = less growth, actives largely listed as inhibitors; 360,000 compounds, 0.21% hits; AID 651644; active = well fitted falling curve with a large enough effect; inconclusive = small, poorly fitted or top-dose-only effect; inactive = no such curve, though single readings can be large or run the other way; note: % is set by controls: 0 for no effect and ±100 for the full control effect; nearly all actives have a fitted effect of over 50% in size
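Fission yeast RE007 carrying one integrated HIV-1 vpr copy, seeded at OD 0.01 in PMG+AL medium with 23 nL pinned compound. Grown 24 h at 30 degrees; viability read by BacTiter-Glo luminescence after 5 min.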
Starred values were filed as active, the others as inactive; ? = inconclusive; . = not tested or not shown; [ ] = remark or other dose. Unless noted, calls come from the whole dose curve; as a rule, active = well fitted curve in the direction sought with a large enough effect; inconclusive = small, poorly fitted or top-dose-only effect, or another doubt; inactive = no such curve, though single readings can be large; an effect the other way counts as inactive or inconclusive. Potency is the fitted concentration of half-maximal effect.

SMILES	LmPK inhibitor	TbPYK inhibitor	Giardia FBPA inh	NS1 function inh	Sm TGR inh	RE007 growth inh
CN(C)Cc1c(O)ccc2c1O/C(=C\C=C\c1ccccc1)C2=O	-1%	0%	-8%	?	11µM*	-6%
COc1ccc(CN2CCN(Cc3ccc(C(F)(F)F)cc3)CC2)c(OC)c1	-4%	20%	?	-3%	3%	-22%
c1ccc2sc(SSc3nc4ccccc4s3)nc2c1	.	-5%	.	.	.	.
Oc1ccc2c(ccc3[nH]cnc32)c1	1%	0%	-13%	8%	-4%	.
CC(=O)c1ccc(-n2c(CCC(=O)O)ccc2-c2ccccc2)cc1	-2%	-8%	14%	5%	40µM*	-4%
Fc1ccc(CNCCCSc2nnnn2-c2ccccc2)cc1	.	0%	.	.	-1%	.
Cc1cc2n(n1)SC(Nc1cc(Cl)ccc1Cl)N2 (stereo not given)	6%	-9%	?	1%	16µM*	0%
O=C(/C=C/c1ccco1)c1ccc(NC(=O)C23CC4CC(CC(C4)C2)C3)cc1	2%	?	-7%	?	10µM*	-13%
CCCCC/C=C\C/C=C\CCCCCCCC(=O)O	.	2%	1%	.	.	.
CC(=O)N1CCc2cc(CNS(=O)(=O)c3ccc(Cl)s3)ccc21	.	0%	.	.	-3%	.
COC(=O)N1C(=O)[C@@](Cc2ccccc2)(c2ccccc2)N1C(=O)OC	-4%	-17%	-3%	14%	3.5µM*	-2%
COC(=O)C1=C(C)NC(=O)/C1=C\c1ccco1	2%	-9%	2%	-18%	25µM*	?
COc1ccc(NC(=O)c2oc3ccc(S(=O)(=O)N4CCC5(CC4)OCCO5)cc3c2C)cc1	5%	-7%	-2%	11µM*	1%	14%
Cc1cc(C(C2C(=O)CC(C)(C)CC2=O)C2C(=O)CC(C)(C)CC2=O)cc(C)c1OC(F)F	-2%	-11%	-10%	-3%	32µM*	-11%
N#Cc1nc(-c2ccco2)oc1N1CCc2ccccc2C1	-1%	-18%	-13%	-50%	50µM*	19%
COCCCn1c(SCC(=O)NCc2ccco2)nc2sc3c(c2c1=O)CCC3	3%	5%	-1%	-10%	40µM*	12%
CC[C@H](C)/C=C(C)/C=C/C(=O)Cc1cc(O)c(C)c(O)c1C=O	0%	0%	-21%	-4%	28µM*	11%
C=CCSc1nnc2c(n1)OC(c1ccco1)Nc1ccccc1-2 (stereo not given)	-3%	3%	?	-7%	-33%	4%
Cc1ccc(/C(N)=N/OC(=O)c2ccc(F)cc2)cc1	-2%	6%	2%	-27%	-1%	-28%
CCOc1cc(C2C(C(N)=O)=C(C)Nc3ncnn32)cc(Br)c1O (stereo not given)	.	-3%	.	.	-10%	.
C[C@@]12CC[C@@H]3c4ccc(O)cc4CC[C@H]3[C@H]1CC[C@H]2O	.	.	-4%[21.7 µM]	.	.	.
COc1ccc(C(=O)C2CCCN(C(=O)c3ccccc3C(C)=O)C2)cc1F (stereo not given)	5%	-1%	1%	6%	40µM*	2%
Cc1ccc(Nc2nc(-c3ccc(O)c(O)c3)cs2)nc1	3%	-8%	-26%	13%	5.6µM*	10%
Cc1nn(C)c(C)c1CN(C)C(=O)c1cc2nc(-c3ccco3)cc(C(F)(F)F)n2n1	21%	-4%	-3%	-6%	13µM*	-6%
CN(CCNC(=O)c1cc2c(=O)n(C)c3ccccc3c2n1C)Cc1ccccc1	7%	1%	-4%	-7%	28µM*	-16%
SMILES	LmPK inhibitor	TbPYK inhibitor	Giardia FBPA inh	NS1 function inh	Sm TGR inh	RE007 growth inh
CC(C)CCN(Cc1ccco1)S(=O)(=O)c1ccc(-c2ccc(=O)[nH]n2)s1	-4%	1%	-3%	-3%	-24%	3%
O=C(CCSCCC(=O)NCc1ccco1)NCc1ccco1	-2%	?	11%	-3%	?	89%
Cc1[nH]n(-c2ccccc2)c(=S)c1C=Nc1cccc([N+](=O)[O-])c1	-27%	3.2µM*	?	5%	79µM*	13%
O=C(Nc1ccc2[nH]c3c(c2c1)CCCC3)c1ccco1	0%	-1%	?	-36%	45µM*	?
COc1ccc(C2C=C(c3ccccc3)Nc3nc(CCCO)nn32)cc1 (stereo not given)	4%	-9%	-9%	-11%	25µM*	-18%
CCc1ccc(C2=CC(c3cccc(Br)c3)n3nnnc3N2)cc1 (stereo not given)	.	5%	.	.	25µM*	.
COc1ccc(C(=O)NCC(c2ccc3c(c2)OCO3)N2CCOCC2)cc1OC (stereo not given)	.	-15%	.	.	?	.
Cc1csc(NC(=O)/C=C/c2ccc3c(c2)OCO3)n1	0%	-13%	-1%	0%	3%	-4%
CCOc1cccc(C(=O)N(Cc2ccco2)C2CCS(=O)(=O)C2)c1 (stereo not given)	-1%	0%	4%	5%	35µM*	27%
CCOC(=O)C1=C(O)/C(=C\c2ccc(CNS(=O)(=O)c3ccc(Br)cc3)o2)N=C1C	1%	-23%	9%	5%	40µM*	.
Cc1ccc(NC(=O)CCS(=O)(=O)c2cc3c4c(c2)CCN4C(=O)CC3)c(C)c1	.	-3%	.	.	1%	.
O=C(N/N=C/c1sc(N2CCOCC2)nc1-c1ccccc1)c1ccccc1Cl	3%	0%	0%	-1%	7%	7%
CNC[C@H](O)[C@H](O)[C@H](O)[C@H](O)CO	.	.	3%[21.7 µM]	.	.	.
CC[C@H](C)[C@H](NC(=O)[C@H](CCCNC(=N)N)NC(=O)[C@@H](NC(=O)[C@H](CCCNC(=N)N)NC(=O)[C@H](CCCCN)NC(=O)[C@H](CCCNC(=N)N)NC(=O)[C@@H](NC(=O)[C@H](CC(N)=O)NC(=O)[C@@H](N)CS)[C@@H](C)O)[C@@H](C)CC)C(=O)N[C@@H](CCC(N)=O)C(=O)N[C@@H](CCCNC(=N)N)C(=O)NCC(=O)N1CCC[C@H]1C(=O)NCC(=O)N[C@@H](CCCNC(=N)N)C(=O)N[C@@H](C)C(=O)N[C@@H](Cc1ccccc1)C(=O)N[C@H](C(=O)N[C@H](C(=O)N[C@H](C(=O)NCC(=O)N[C@@H](CCCCN)C(=O)O)[C@@H](C)CC)[C@@H](C)O)C(C)C	.	.	-9%	.	.	.
CSc1cccc(NC(=O)C(c2ccccc2)N2Cc3ccccc3C2=O)c1 (stereo not given)	.	-1%	.	.	5%	.
O=c1c(O[C@@H]2O[C@H](CO)[C@H](O)[C@H](O)[C@H]2O)c(-c2ccc(O)c(O)c2)oc2cc(O)cc(O)c12	18%	.	?	.	18%	.
FC(F)(F)c1ccccc1-c1ccc2ncnc(NCCN3CCOCC3)c2c1	.	.	12%	.	.	.
CCOC(=O)CNC(=O)CSc1nnc(-c2ccco2)n1N	0%	-6%	6%	3%	-13%	6%
Cc1ccc(/C=C2/C(=O)ON=C2c2ccccc2)o1	-1%	?	?	1%	5µM*	4%
COC(=O)CN1C(=O)N/C(=C/c2ccc(C)o2)C1=O	14%	-9%	?	.	28µM*	-6%
